Where “and” joins values, the source holds several entries; their conditions need not be identical. Equal entries are not always repeated. Hit rate of the full screen: of about 360,000 compounds, about 1,100 (0.31%) were called active. Cut-off read from the data, not from the text of the source: active = activity change above about 30% (passing the limit was not always enough); inactive = the rest. The sample as a whole holds a higher share of actives than the screen did. A structure can be active in one record and inactive in another.
Molecular target: Hepatocyte nuclear factor 4-alpha (Homo sapiens) (UniProt P41235)
Sequence (P41235 whole entry, looked up): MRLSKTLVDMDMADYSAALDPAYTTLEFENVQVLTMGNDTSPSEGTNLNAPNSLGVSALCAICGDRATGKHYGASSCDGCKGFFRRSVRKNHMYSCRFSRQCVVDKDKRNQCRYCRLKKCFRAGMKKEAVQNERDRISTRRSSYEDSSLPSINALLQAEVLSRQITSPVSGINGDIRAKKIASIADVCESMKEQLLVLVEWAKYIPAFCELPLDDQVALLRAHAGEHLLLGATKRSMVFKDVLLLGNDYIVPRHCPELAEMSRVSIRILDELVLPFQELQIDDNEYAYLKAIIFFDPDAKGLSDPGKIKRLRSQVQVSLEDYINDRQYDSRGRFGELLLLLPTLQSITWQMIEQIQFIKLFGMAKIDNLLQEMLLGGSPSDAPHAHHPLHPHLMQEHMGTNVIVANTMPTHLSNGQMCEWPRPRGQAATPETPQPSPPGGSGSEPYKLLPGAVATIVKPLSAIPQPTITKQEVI
Assay: change in binding of human HNF4A to DNA, primary screen, biochemical, fluorescence polarization, FITC-DNA (AID 1224865)
Details: 1 h, at 10 µM, stronger effect = higher value

SMILES | activity change
Cc1sc2nc(-c3ccccc3F)oc(=O)c2c1C | 0.82% (inactive)
Cc1ccc2[nH]c(=O)c(CN3CCCCC3)c(-c3ccccc3)c2c1 | -1.94% (inactive)
COc1ccc(CNC(=O)CN(Cc2ccc(Cl)cc2)S(C)(=O)=O)cc1 | 1.96% (inactive)
O=C(Cn1[nH]c(=O)c2ccccc2c1=O)Nc1cccc(-c2nnc3n2CCCCC3)c1 | 1.84% (inactive)
COc1ccc(-c2nc3cc(C)ccn3c2NC2CCCCC2)cc1SC1CCCCC1 | 47.8% (active) and 27.6% (inactive)
CC(=O)N1C(=O)/C(=C2\SC(=S)N(NC(=O)c3ccc(O)cc3)C2=O)c2ccccc21 | -1.57% (inactive)
Fc1cccc(Cc2c(-c3ccc(Cl)cc3)nc3ccc(Cl)cn23)c1 | 6.82% (inactive)
COC(=O)c1cccc(N(CC(=O)NCC2CCCO2)C(=O)CCC(=O)Nc2cc(C)on2)c1 (configuration not stated) | 2.32% (inactive)
CCOCCCNC(=O)Cc1cc(=O)[nH]c(=O)[nH]1 | -0.4% (inactive)
COc1ccccc1CNC(=O)c1ccc(N(C)S(=O)(=O)c2ccc(C)cc2)cc1 | 0.49% (inactive)
C#CCOCCOCCOCCNc1nc(N2CCN(C(=O)C(Cc3ccc(O)cc3)n3cc(C(N)CC(C)C)nn3)CC2)nc(N2CCN(C(=O)C(Cc3ccc(O)cc3)n3cc(C(N)C(C)CC)nn3)CC2)n1 (configuration not stated) | 2.78% (inactive)
Cc1ccc(S(=O)(=O)c2ccc(Cl)cc2)cc1S(=O)(=O)NC(C(=O)O)C(C)C (configuration not stated) | -3.32% (inactive)
Cc1nc(SCC(=O)Nc2cc(C)on2)c2c(C)c(C)sc2n1 | 49.9% (active)
COCCNC(=O)c1cc2c(Br)ccc(Br)c2nc1N | -2.58% (inactive)
Oc1ccc(/C=N/N(Cc2ccccc2)c2ccccc2)cc1 | -0.08% (inactive)
CC(=O)c1cc(NC(=O)c2ccccc2)c(=O)oc1/C=C/N(C)C | 102% (active)
O=C(COC(=O)c1cc(S(=O)(=O)N2CCOCC2)ccc1F)NC1CC1 | -0.17% (inactive)
O=C(CCN1C(=O)C2CCCCC2C1=O)Nc1ccc(OC(F)F)cc1 (configuration not stated) | 1.26% (inactive)
CC/C(=C(/c1ccccc1)c1ccc(OCC[N+](C)(C)C)cc1)c1ccccc1 | 7.53% (inactive)
CC(C)c1ccc(Nc2nnc(SCC(=O)c3nnc(-c4ccccc4)o3)s2)cc1 | 7.36% (inactive)
COc1ccc(C(=O)N2CCCCC2c2cc(C(=O)Nc3ccc(F)c(Cl)c3)no2)cc1 (configuration not stated) | -0.55% (inactive)
Cc1cccc(C)c1NC(=O)C(c1cccc2ccccc12)n1c(=O)c(-c2ccco2)nc2ccccc21 (configuration not stated) | 32.4% (inactive)

SMILES | activity change
CCOC(=O)C1CCN(C(=O)C2CCN(S(=O)(=O)N3CCCC3)CC2)CC1 | -3.6% (inactive)
O=C(NC(=S)Nc1ncccn1)c1ccccc1Br | 1.65% (inactive)
NC(=O)C1(Nc2ccc([N+](=O)[O-])cc2)CCCC1 | -1.78% (inactive)
O=C1Nc2cc(C(=O)N3CCN(c4ccc(F)cc4)CC3)ccc2NC1CSCc1cccc(F)c1 (configuration not stated) | 102% (active)
CCN(/N=C/c1ccc(N(C)C)cc1)c1nc2ccccc2[nH]1 | -0.96% (inactive)
COc1cc(N=Cc2c(O)c3ccccc3oc2=O)c(OC)cc1Cl | 98.2% (active)
Cc1cc(=O)oc2cc(OC(C)C(=O)Nc3ccc(N4CCOCC4)cc3)ccc12 (configuration not stated) | -19.2% (inactive)
Cc1nn(Cc2ccc(C(=O)N3N=C(C(F)F)CC3(O)C(F)F)cc2)c(C)c1[N+](=O)[O-] (configuration not stated) | 1.52% (inactive)
Nc1c(N(CCCO)C(=O)C2CCCC2)c(=O)[nH]c(=O)n1Cc1ccccc1 | -0.45% (inactive)
O=C(Nc1cc(Cl)ccc1N1CCOCC1)c1ccc(N2CCCC2=O)cc1 | -2.01% (inactive)
CN(C)c1ccc(/C=C2\NC(=S)N(Cc3ccccc3)C2=O)cc1 | 128% (inactive)
O=C(NCc1ccncc1)c1cccc(NS(=O)(=O)c2ccc(F)c(F)c2)c1 | -3.8% (inactive)
Cc1ccc(Cl)cc1N1CCN(C(=O)c2cccc3c(=O)c(C)c(-c4ccccc4)oc23)CC1 | -0.99% (inactive)
COC(=O)c1c(C)oc(C)c1S(=O)(=O)Nc1ccc(C(C)C)cc1 | -0.92% (inactive)
CCCC(O)(CCC)C(=O)NN(C(=O)CCl)c1cccc(C)c1 | 0.04% (inactive)
CC(=O)c1c(C)[nH]c(C(=O)OCC(=O)NCCC(C)C)c1C | -3.31% (inactive)
COc1cccc(/C=C/C(=O)OCC(=O)N2CCCc3ccccc32)c1 | -0.26% (inactive)
CCOC(OCC)c1ccc(/C=C\c2nccc(N)n2)cc1 | 2.56% (inactive)
CC(C)C[C@H](NC(=O)[C@@H]1O[C@H]1C(=O)O)C(=O)NCCCCN=C(N)N | 2.71% (inactive)
COc1ccc(-c2ccc(C(=O)NCCN3CCOCC3)c3occc23)c(C)c1 | -3.94% (inactive)
CCOc1ccc(C(=O)Nc2cccc(SC)c2)cc1 | 0.43% (inactive)
Cc1cc(C(=O)CC#N)c(C)n1-c1c(C)n(C)n(-c2ccccc2)c1=O | 11.5% (inactive)

SMILES | activity change
COc1cccc(/C=N/NC(=O)c2[nH]nc3c2CCc2ccccc2-3)c1O | 49.2% (active)
O=C(Nc1ccccc1)c1ccccc1Br | -2.18% (inactive)
Cc1ccccc1CN1CCN(C(=O)c2cccc(F)c2)CC1 | 3.17% (inactive)
CCn1c(SCC(=O)Nc2ccc3c(c2)OCCO3)nc2c(c1=O)SC(C)C2 (configuration not stated) | 1.48% (inactive)
CN(C)c1ccc(-n2cccc2/C=N/n2cnnc2)cc1 | -0.7% (inactive)
Cc1ccc(-c2csc(NC(=O)Cn3[nH]c(=O)c4ccccc4c3=O)n2)cc1 | 50% (active)
O=C(COC(=O)Cc1ccccc1F)NNC(=O)c1ccc(Cl)cc1 | -2.29% (inactive)
C[C@@H]1CN([C@H](C)CO)C(=O)c2cc(Br)cnc2O[C@@H]1CN(C)Cc1cncnc1 | 3.08% (inactive)
Cc1nc(-c2ccccc2)cn2c1nc1ccccc12 | 43.5% (active)
CCOC(=O)N1CCN(C(=O)C2CCN(S(C)(=O)=O)CC2)CC1 | 30.5% (active)
Cc1ccc(N2C(=O)C(CC(=O)Nc3cccc(F)c3)N(CCc3ccncc3)C2=O)cc1 (configuration not stated) | 0.66% (inactive)
Cc1cccc(COc2ccccc2/C=N/Nc2ccc([N+](=O)[O-])cc2)c1 | 53.2% (active)
COc1ccc(CCNC(=O)CN(C)S(=O)(=O)c2ccc3nc(C)sc3c2)cc1OC | 3.34% (inactive)
O=C(O)c1ccc(N=NN2CCOCC2)cc1 | 1.22% (inactive)
Cc1ccc(C(=O)OCC(=O)NC2CCCCCCC2)cc1C | -0.78% (inactive)
COC(=O)C1=C(C(=O)OC)C2(OC1c1ccc(Br)cc1)C(=O)c1ccccc1C2=O (configuration not stated) | 0.81% (inactive)
COc1ccccc1N1CCN(C(=O)C(=O)N/N=C/c2ccccc2F)CC1 | -1.71% (inactive)
CC(C)c1ccc2oc(=O)cc(CN3CCN(Cc4ccccc4)CC3)c2c1 | 2.71% (inactive)
CCc1ccc2oc(-c3ccc(N)cc3)nc2c1 | 71.8% (active)
COc1cc(/C=C2/SC(=S)N(Cc3ccccc3)C2=O)cc(OC)c1O | 48.1% (active)
CC1(C)C/C(=C(/C#N)C(N)=O)CCO1 | -0.48% (inactive)
Cc1ccc(CNC(=O)c2ccc(CS(=O)Cc3cccc(Cl)c3)o2)cc1 (configuration not stated) | 1.72% (inactive)

SMILES | activity change
CCOc1[nH]n(-c2ccc(Cl)cc2)c(=O)c1C=Nc1ccc(O)cc1 | -5.55% (inactive)
O=C(COC(=O)CSc1ccccc1)Nc1ccc(F)cc1F | -1.87% (inactive)
CCc1nnc(NC(=O)CSc2nc(SC)ns2)s1 | 0.21% (inactive)
Cc1ccc(CSCC2Nc3ccc(C(=O)N4CCN(c5ccc(F)cc5)CC4)cc3NC2=O)cc1 (configuration not stated) | 37.8% (active)
CN1C(=O)C(CC(N)=O)N(NC(=O)c2ccc(Cl)cc2)C1=S (configuration not stated) | -1.5% (inactive)
CC(C)n1c(O)c(N=Nc2ccccn2)c2ccccc21 | 0.04% (inactive)
Cc1ccc(Cl)cc1NC(=S)N(CCN(C)C)Cc1cccs1 | -2.05% (inactive)
CCC(c1nc2ccccc2[nH]1)n1c(=O)c(-c2cccs2)nc2ccccc21 (configuration not stated) | 4.95% (inactive)
O=C(NC1CCCC1)C1c2ccccc2OCC(=O)N1CC(F)(F)F (configuration not stated) | 2% (inactive)
COc1ccc(/C=C(\NC(=O)c2ccccc2)C(=O)NCCN2CCOCC2)cc1OC | -1.85% (inactive)
Cc1nc(N)sc1N=Nc1c(C)n(C)n(-c2ccccc2)c1=O | 6.08% (inactive)
Cc1nc(SCC(=O)N2CC(=O)Nc3ccccc32)c2c(C)c(C)sc2n1 | -0.27% (inactive)
O=c1cc(CN2CCCCCCC2)c2c(ccc3ccccc32)o1 | -1.79% (inactive)
COc1ccc(CCNC2=CC(=O)CC(C)(C)C2)cc1 | 2.16% (inactive)
CCN(CC)C(=O)CSC(Nc1cccc(F)c1)=C(C#N)C#N | 44.9% (active)
CC1C(=O)N2CCCc3cc(S(=O)(=O)NCc4ccc(F)cc4)cc1c32 (configuration not stated) | -0.59% (inactive)
CC1C(=O)Nc2ccccc2N1C(=O)c1ccc(F)cc1F (configuration not stated) | 2.72% (inactive)
COc1ccc(NC2=CC(=S)NC(C)(C)C2)cc1 | 39.2% (active)
COc1cccc(OC)c1C(=O)Nc1ccc(Cc2ccncc2)cc1 | 41.2% (active)
CN(C)c1ccc(-n2cccc2/C=C2/SC(=Nc3ccc(F)cc3)NC2=O)cc1 | 35.7% (active)
C=CCn1c(SCC(=O)NC23CC4CC(CC(C4)C2)C3)nc(O)cc1=O | 2.14% (inactive)
